The target of experiment [1] is Progesterone receptor (Homo sapiens) (UniProt P06401). Description: qHTS assay to identify small molecule agonists of the progesterone receptor (PR) signaling pathway (AID 1346784; calls by dose curve; also: nearly all actives have a fitted effect of over 30% in size; also: potency is read from the fitted curve at half-maximal effect). The method, boiled down: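 PR-UAS-bla HEK 293T cells (beta-lactamase reporter under UAS) in 2% charcoal-stripped FBS, dosed with 23 nL compound after 6 hr, incubated 16hr at 37C. LiveBLAzer B/G FRET substrate added, fluorescence read after 2 hours.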
Chain of Progesterone receptor (Homo sapiens) (P06401 whole entry, looked up): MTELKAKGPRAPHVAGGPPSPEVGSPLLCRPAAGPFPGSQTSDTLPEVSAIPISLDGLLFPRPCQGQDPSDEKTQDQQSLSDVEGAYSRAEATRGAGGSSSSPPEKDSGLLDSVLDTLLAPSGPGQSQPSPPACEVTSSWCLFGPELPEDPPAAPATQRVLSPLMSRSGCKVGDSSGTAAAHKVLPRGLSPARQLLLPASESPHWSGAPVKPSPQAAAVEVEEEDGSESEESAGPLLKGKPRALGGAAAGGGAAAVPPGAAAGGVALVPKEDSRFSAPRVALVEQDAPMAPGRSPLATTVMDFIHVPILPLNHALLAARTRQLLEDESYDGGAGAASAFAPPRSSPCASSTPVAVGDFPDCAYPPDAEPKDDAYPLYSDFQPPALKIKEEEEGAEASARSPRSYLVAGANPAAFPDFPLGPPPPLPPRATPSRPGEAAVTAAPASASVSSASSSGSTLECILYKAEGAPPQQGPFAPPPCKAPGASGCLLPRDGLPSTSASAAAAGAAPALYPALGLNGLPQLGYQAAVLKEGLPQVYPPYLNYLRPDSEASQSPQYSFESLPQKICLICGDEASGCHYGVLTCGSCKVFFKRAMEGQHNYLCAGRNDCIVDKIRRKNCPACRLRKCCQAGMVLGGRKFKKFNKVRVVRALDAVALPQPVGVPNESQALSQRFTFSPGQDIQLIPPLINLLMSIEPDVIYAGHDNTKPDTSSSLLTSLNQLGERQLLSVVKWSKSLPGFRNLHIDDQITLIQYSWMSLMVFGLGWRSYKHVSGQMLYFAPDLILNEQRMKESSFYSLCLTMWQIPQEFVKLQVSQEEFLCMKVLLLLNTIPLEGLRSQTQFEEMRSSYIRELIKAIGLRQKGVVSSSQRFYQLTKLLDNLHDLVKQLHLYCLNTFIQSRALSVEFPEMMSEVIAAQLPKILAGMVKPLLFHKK
For orientation: In qHTS, concentration-response curves come from the screen itself.

Experiment [2] in a line: qHTS assay to identify small molecule antagonists of the progesterone receptor (PR) signaling pathway - cell viability counter screen (AID 1346798). Also: series mostly up to about 92 µM; nearly all actives have a fitted effect of over 50% in size. Put shortly:
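PR-UAS-bla HEK293T cells, 3,000/well in 2% charcoal-stripped FBS medium, dosed with compounds plus R5020 agonist and incubated 16 h at 37C. Viability then measured in the same wells by CellTiter-Glo luminescence after 30 min at RT.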

Experiment [3] is described as follows: qHTS assay to identify small molecule antagonists of the TGF-beta/Smad signaling pathway - cell viability counter screen (AID 1346824). Also: nearly all actives have a fitted effect of over 50% in size. Put shortly: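 Cytotoxicity counter-screen run in the same wells as the beta-lactamase Smad reporter read: CellTiter-Glo luminescence after 30 min at room temperature. HEK 293T SBE-bla cells had 5 hr compound exposure at 37 C with TGF-beta1 (0.25 ng/mL stock).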

The nature of experiment [4]: qHTS assay to identify small molecule agonists of the TGF-beta/Smad signaling pathway - cell viability counter screen (AID 1346829). Also: top concentration of the series differs between compounds; nearly all actives have a fitted effect of over 45% in size. The method, boiled down: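 CellTiter-Glo luminescence readout; SBE-bla HEK 293T cells, overnight plating, compound 5 hr at 37 C/5% CO2, then bla substrate 2 hr RT, then CellTiter-Glo 30 min RT.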
Experiment [5] can be described thus: qHTS assay to identify small molecule agonists of the TGF-beta/Smad signaling pathway (AID 1346859; active = well fitted activation curve with a large enough effect in the signal ratio in the repeat runs, not every such curve was filed as active; the % refers to the signal ratio; also: series mostly up to about 77 µM). Put shortly:
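SBE-bla HEK293T cells plated overnight, then compound exposure for 5 h at 37 C. Beta-lactamase reporter read with LiveBLAzer B/G FRET substrate after 2 h at room temperature, fluorescence at 405 nm excitation, 460/530 nm emission.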

The nature of experiment [6]: Human pregnane X receptor (PXR) small molecule agonists, qHTS cell viability counter screen (AID 1346977). Also: nearly all actives have a fitted effect of over 50% in size. Put shortly: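 PXR-Luc HepG2 cells (2,000/well, 5% charcoal-stripped FBS) preincubated 5 hr, then exposed to compounds 24 hr at 37 C. Viability read in the same wells by CellTiter-Fluor fluorescence, reagent added at 23 hr, 1 hr incubation.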
Experiment [7] is described as follows: Caspase-3/7 induction in HepG2 cells by small molecules, qHTS assay (AID 1346978). Also: nearly all actives have a fitted effect of over 15% in size. The method, boiled down: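 Caspase-3/7 induction was measured by Caspase-Glo 3/7 luminescence (30 min, room temperature) after a 17 hr compound exposure of wild-type HepG2 cells seeded at 2,000 per well and pre-incubated 5 hr.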
Experiment [8] in a line: Caspase-3/7 induction in CHO-K1 cells by small molecules, qHTS cell viability counter screen (AID 1346979). Also: nearly all actives have a fitted effect of over 35% in size. Put shortly:
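Wild-type CHO-K1 cells (1,500/well) treated with compound after 5 h plating; after 16 h at 37C, viability read as CellTiter-Fluor fluorescence following 1 h reagent incubation, in the same wells as the caspase read.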

The target in experiment [9] is Nuclear receptor subfamily 1 group I member 2 (Homo sapiens) (UniProt O75469). Nature of the experiment: Human pregnane X receptor (PXR) small molecule agonists, qHTS assay (AID 1346982). Also: nearly all actives have a fitted effect of over 35% in size. Also: potency is read from the fitted curve at half-maximal effect. The method, boiled down: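 We seeded PXR-Luc HepG2 cells in assay medium containing 5% charcoal-stripped FBS, added compounds 5 hr later, incubated 24 hr, and read luminescence with ONE-Glo reagent.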
Chain of Nuclear receptor subfamily 1 group I member 2 (Homo sapiens) (O75469 whole entry, looked up): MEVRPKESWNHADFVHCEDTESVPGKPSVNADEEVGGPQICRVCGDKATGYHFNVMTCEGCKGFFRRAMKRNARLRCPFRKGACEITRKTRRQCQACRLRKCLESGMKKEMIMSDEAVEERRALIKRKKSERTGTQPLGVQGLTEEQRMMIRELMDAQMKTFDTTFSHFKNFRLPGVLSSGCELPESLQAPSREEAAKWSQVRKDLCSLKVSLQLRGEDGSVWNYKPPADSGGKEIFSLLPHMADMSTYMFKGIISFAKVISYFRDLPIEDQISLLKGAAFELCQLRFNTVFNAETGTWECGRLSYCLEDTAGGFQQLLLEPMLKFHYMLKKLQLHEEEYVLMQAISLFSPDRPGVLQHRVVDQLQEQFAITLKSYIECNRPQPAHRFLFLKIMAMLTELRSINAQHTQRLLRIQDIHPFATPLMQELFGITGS

In experiment [10] the target is Cytochrome P450 2D6 (Homo sapiens) (UniProt P10635). Description: Cytochrome P450 Family 2 Subfamily D Member 6 (CYP2D6) small molecule antagonists: luciferase reporter qHTS assay (AID 1671196). Also: nearly all actives have a fitted effect of over 50% in size. Also: potency is read from the fitted curve at half-maximal effect. As to activity change, negative = inhibition: series mostly up to about 120 µM. The method, boiled down:
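Luminescence (RLU), read 20 min after detection reagent, indicated CYP2D6 conversion of proluciferin to luciferin during a 1 h NADPH-dependent reaction at room temperature.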
(In general: A reporter such as luciferase makes a cellular process visible.)

For experiment [11], the target named is Cytochrome P450 2C19 (Homo sapiens) (UniProt P33261). Description: Cytochrome P450 Family 2 Subfamily C Member 19 (CYP2C19) small molecule antagonists: luciferase reporter qHTS assay (AID 1671197). Also: nearly all actives have a fitted effect of over 65% in size. Also: potency is read from the fitted curve at half-maximal effect. As to activity change, negative = inhibition: series mostly up to about 120 µM. Put shortly: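 Enzyme-substrate mix with proluciferin substrate (P450-Glo CYP2C19 system) preincubated with compounds 10 min at room temperature; NADPH regeneration solution added, 37C for 1 h; detection reagent stops reaction, luminescence read after 20 min. Ketoconazole positive control.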
Chain of Cytochrome P450 2C19 (Homo sapiens) (P33261 whole entry, looked up): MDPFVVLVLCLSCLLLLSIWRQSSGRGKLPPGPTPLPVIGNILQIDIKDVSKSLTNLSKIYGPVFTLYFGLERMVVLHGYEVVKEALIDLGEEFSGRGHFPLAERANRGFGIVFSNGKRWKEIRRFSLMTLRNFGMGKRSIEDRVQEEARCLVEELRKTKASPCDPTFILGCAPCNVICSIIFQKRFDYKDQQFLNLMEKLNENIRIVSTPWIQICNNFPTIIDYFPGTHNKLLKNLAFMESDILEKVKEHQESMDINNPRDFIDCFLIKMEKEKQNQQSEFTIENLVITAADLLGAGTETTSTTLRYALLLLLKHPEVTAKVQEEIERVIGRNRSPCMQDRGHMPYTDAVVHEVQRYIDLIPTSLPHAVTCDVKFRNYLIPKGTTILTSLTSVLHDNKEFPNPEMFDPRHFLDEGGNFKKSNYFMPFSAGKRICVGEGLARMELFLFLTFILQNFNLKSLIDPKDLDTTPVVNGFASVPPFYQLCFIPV

Experiment [12] has as its target Progesterone receptor (Homo sapiens) (UniProt P06401). Nature of the experiment: qHTS assay to identify small molecule antagonists of the progesterone receptor (PR) signaling pathway (AID 1346795; active = well fitted inhibition curve with a large enough effect in the signal ratio in the repeat runs, not every such curve was filed as active; the % refers to the signal ratio). The method, boiled down:
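PR-UAS-bla HEK293T cells with beta-lactamase reporter under UAS control, in 2% charcoal-stripped FBS, treated with compounds plus 1 nM promegestone (R5020, final) for 16 hr at 37C. Read-out: FRET beta-lactamase substrate fluorescence after 2 hr at room temperature.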

Experiment [13] is described as follows: qHTS assay to identify small molecule agonists of the progesterone receptor (PR) signaling pathway - cell viability counter screen (AID 1346799; calls by dose curve; also: nearly all actives have a fitted effect of over 45% in size). The method, boiled down:
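Counter screen in the PR-UAS-bla HEK293T wells (2% charcoal-stripped FBS, 16 h compound exposure at 37 C) after the bla read. CellTiter-Glo added, 30 min at room temperature, luminescence read as cell viability.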

In experiment [14] the target is Thyrotropin-releasing hormone receptor (Homo sapiens) (UniProt P34981). Nature of the experiment: qHTS assay to identify small molecule antagonists of the thyrotropin-releasing hormone receptor (TRHR) signaling pathway (AID 1346877; active = well fitted inhibition curve with a large enough effect in the repeat runs, not every such curve was filed as active; also: series mostly up to about 51 µM). Put shortly: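 Screening used HEK293 cells engineered with TRHR, with a brief 5 min room-temperature compound exposure preceding addition of TRH to 1 nM. The read-out was kinetic calcium-dye fluorescence, concentration-response from 15 doses in triplicate.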
Chain of Thyrotropin-releasing hormone receptor (Homo sapiens) (P34981 whole entry, looked up): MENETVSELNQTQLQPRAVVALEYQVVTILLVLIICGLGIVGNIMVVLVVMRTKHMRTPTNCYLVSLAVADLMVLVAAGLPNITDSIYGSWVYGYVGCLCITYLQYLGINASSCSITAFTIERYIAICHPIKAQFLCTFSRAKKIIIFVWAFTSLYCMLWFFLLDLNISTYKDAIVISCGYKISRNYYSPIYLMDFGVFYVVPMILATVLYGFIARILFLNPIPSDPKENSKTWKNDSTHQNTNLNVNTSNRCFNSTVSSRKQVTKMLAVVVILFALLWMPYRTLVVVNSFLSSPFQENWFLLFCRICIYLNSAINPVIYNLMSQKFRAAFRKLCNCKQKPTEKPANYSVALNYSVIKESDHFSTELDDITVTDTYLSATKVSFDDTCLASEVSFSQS

For experiment [15] the target is unchanged. Description: qHTS assay to identify small molecule agonists of the thyrotropin-releasing hormone receptor (TRHR) signaling pathway (AID 1346891; calls by dose curve; also: series mostly up to about 58 µM). The method, boiled down:
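HEK293 cells expressing TRHR plated 18 h at 37 C/5% CO2, calcium dye-loaded 2 h at 37 C, then compound added (agonist mode); kinetic calcium fluorescence read 3 min at 1 s intervals; 15 concentrations in triplicate.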

Experiment [16] can be described thus: Caspase-3/7 induction in CHO-K1 cells by small molecules, qHTS assay (AID 1346980). Also: nearly all actives have a fitted effect of over 15% in size. Put shortly:
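Luminescent Caspase-Glo 3/7 read (30min, room temperature) quantified apoptosis induction. Cells were wild-type CHO-K1, treated with compound for 17hr at 37 C and 5% CO2.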

Experiment [17] is described as follows: Caspase-3/7 induction in HepG2 cells by small molecules, qHTS cell viability counter screen (AID 1346981). Also: series mostly up to about 92 µM; nearly all actives have a fitted effect of over 30% in size. Put shortly: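 Multiplexed with the caspase-3/7 assay: HepG2 cells, 16 hr compound treatment, CellTiter-Fluor viability detection by fluorescence.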
In experiment [18] the target is Nuclear receptor subfamily 1 group I member 2 (Rattus norvegicus) (UniProt Q9R1A7). Description: Rat pregnane X receptor (rPXR) activation by small molecules, qHTS assay (AID 1346983). Also: nearly all actives have a fitted effect of over 20% in size. The note with it: rPXR luciferase reporter cells, One-Glo luminescence, 24 h; stronger effect = higher value. The method, boiled down:
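Luminescent readout (One-Glo luciferase, 30 min room temperature) followed 24 hr compound treatment at 37 C of rPXR cells plated 2,000 per well and preincubated 5hr; qHTS format with compounds delivered in DMSO.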

The target of experiment [19] is Nuclear receptor subfamily 1 group I member 2 (Homo sapiens) (UniProt O75469). Description: CYP3A4 induction through human pregnane X receptor (PXR) by small molecules, qHTS assay (AID 1346984). Also: nearly all actives have a fitted effect of over 40% in size. The method, boiled down:
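qHTS, concentration-response format: HepG2 DPX-2 line, PXR/CYP3A4-luc. Exposure 24 h, 37C. Substrate Luciferin-IPA 3uM final, 3 h. Detection One-Glo, 30 min RT.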

Experiment [20] has the same target. Nature of the experiment: Human pregnane X receptor (PXR) activation by small molecules, qHTS assay (AID 1346985). Also: nearly all actives have a fitted effect of over 40% in size. Put shortly:
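DPX-2 cells (HepG2 co-transfected with a PXR response element and a CYP3A4-promoter luciferase construct) were seeded at 2,000 per well, rested 5 hr at 37C, then exposed to DMSO-dissolved compounds for 24 hr. Activation was read as luciferase luminescence.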

Values joined by “and” are separate entries in the source; they are usually repeats but may differ in a detail not shown here. Equal values may be shown once. Inconclusive results are not listed. Some structures have more than one record in an assay (separate samples or runs), and their calls can disagree. Active and inactive are the calls of the source. Unless noted, calls follow the shape of the dose curve; as a rule, active = well fitted curve in the direction sought with a large enough effect in the repeat runs; inconclusive = weak or mixed curves; inactive = no such curve, though single readings can be large; an effect the other way counts as inactive or inconclusive.
% is scaled to controls: 0 for no effect and ±100 for the full control effect.

Chain of Nuclear receptor subfamily 1 group I member 2 (Rattus norvegicus) (Q9R1A7 whole entry, looked up): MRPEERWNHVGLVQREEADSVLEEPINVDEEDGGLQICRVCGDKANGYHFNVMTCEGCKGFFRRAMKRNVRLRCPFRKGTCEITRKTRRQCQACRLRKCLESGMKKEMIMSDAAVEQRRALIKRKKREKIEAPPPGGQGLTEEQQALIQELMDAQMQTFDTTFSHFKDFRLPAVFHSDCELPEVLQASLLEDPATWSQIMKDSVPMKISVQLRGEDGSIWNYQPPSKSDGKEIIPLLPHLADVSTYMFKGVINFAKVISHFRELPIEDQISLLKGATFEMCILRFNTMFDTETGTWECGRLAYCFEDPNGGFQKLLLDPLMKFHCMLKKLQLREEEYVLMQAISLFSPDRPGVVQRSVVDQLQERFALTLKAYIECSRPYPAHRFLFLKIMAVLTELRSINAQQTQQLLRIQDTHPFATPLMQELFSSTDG
Chain of Cytochrome P450 2D6 (Homo sapiens) (P10635 whole entry, looked up): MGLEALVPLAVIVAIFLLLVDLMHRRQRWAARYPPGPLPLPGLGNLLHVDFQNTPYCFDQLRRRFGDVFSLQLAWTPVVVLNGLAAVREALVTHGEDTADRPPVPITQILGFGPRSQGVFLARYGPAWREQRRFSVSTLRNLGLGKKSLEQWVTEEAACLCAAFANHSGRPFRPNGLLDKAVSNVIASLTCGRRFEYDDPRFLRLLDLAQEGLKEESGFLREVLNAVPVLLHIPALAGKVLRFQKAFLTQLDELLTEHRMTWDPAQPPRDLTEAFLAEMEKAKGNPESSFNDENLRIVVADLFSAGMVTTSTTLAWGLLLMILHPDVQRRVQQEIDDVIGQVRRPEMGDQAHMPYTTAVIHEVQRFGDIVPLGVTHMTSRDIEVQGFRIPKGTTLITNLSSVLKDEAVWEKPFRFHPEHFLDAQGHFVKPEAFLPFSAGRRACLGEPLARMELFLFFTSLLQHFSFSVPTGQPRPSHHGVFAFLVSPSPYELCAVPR

In the case of `COC(=O)c1c(Cl)c(Cl)c(C(=O)OC)c(Cl)c1Cl`, the Potency result in experiment [1], in [2], in experiment [3], in [6], in [7] and in [8] was “inactive” in each case. Further, the call in experiment [4] and in experiment [5] was inactive. Further, the Potency in experiment [9] is 21.7 µM (active); in experiment [10], “inactive and 31.7 µM (active)”; in [11], 28.3 µM (active) and 15.9 µM (active).

On to `CC(C)NCC(O)c1ccc(NS(C)(=O)=O)cc1` (centres undefined), for which the Potency result in [12], in experiment [2], in experiment [13], in experiment [3], in experiment [7] and in [8] was “inactive” in each case. Besides, the Potency entry in experiment [17], in experiment [9], in experiment [19], in experiment [20] and in experiment [11] was “inactive” throughout. In addition, the compound was classed as inactive in experiment [4], in experiment [5], in experiment [14], in [15] and in experiment [16]. In addition, the max activation in [18] is -1.64% (inactive). Moreover, the Potency in experiment [10] was 36 µM (active).

Regarding `C1CN(CCOCCN2CCOCC2)CCO1`, the Potency entry in [1], in [12], in experiment [3], in experiment [6], in experiment [7] and in experiment [9] was “inactive” in each case. The Potency result in [10] and in [11] was “inactive” each time. Moreover, the call in experiment [4], in experiment [5] and in experiment [16] was inactive.

Turning to `Nc1ccc(S(=O)(=O)Nc2ccnn2-c2ccccc2)cc1`, the Potency entry in [12], in experiment [2], in experiment [8], in experiment [19], in experiment [20] and in [11] was “inactive” each time. The activity change, negative = cytotoxicity in [13] is -4.95% [at 19 µM] (inactive); in experiment [4] it was 13.7% [at 15.8 µM] (inactive); in experiment [6], -0.0622% [at 19 µM] (inactive); in experiment [17] it was -0.388% [at 19 µM] (inactive). In [3], the viability change, negative = cytotoxic was 6.26% [at 15.8 µM] (inactive). Besides, the activation is -0.937% [at 15.8 µM] (inactive) in [5], -0.182% [at 11.8 µM] (inactive) in [15] and -6.08% [at 19 µM] (inactive) in [9]. In addition, the caspase activation in [7] is 0.58% [at 19 µM] (inactive). In addition, the caspase-3/7 activation in [16] was 1.89% [at 19 µM] (inactive). For the same compound, the max activation in experiment [18] is 8.45% (inactive). In addition, in [10], the activity change, negative = inhibition was 0.38% [at 23.6 µM] (inactive).

Regarding `CN1CCN(c2cc3c(cc2F)c(=O)c(C(=O)O)cn3-c2ccc(F)cc2)CC1`, the Potency in [1] is 29.8 µM (active). Also, the Potency result in [2], in experiment [13], in experiment [3], in experiment [6], in [7] and in experiment [17] was “inactive” throughout. The Potency entry in experiment [9], in [19], in experiment [20], in experiment [10] and in experiment [11] was “inactive” throughout. Besides, the compound was classed as inactive in experiment [4], in [14], in [15] and in experiment [16]. In experiment [18], the max activation is -3.97% (inactive).

Regarding `Cc1sccc1Br`, the Potency result in experiment [2], in experiment [13], in experiment [3], in [7], in experiment [17] and in [9] was “inactive” each time. Besides, the Potency result in experiment [10] and in [11] was “inactive” in each case. For the same compound, the result in experiment [4], in experiment [5], in [14], in [15] and in experiment [16] was inactive.

For `NCCCNCCSP(=O)(O)O`, in [3], the viability change, negative = cytotoxic is 10.3% [at 6.97 µM] (inactive). Also, the results for the activity change, negative = cytotoxicity in experiment [4] and in experiment [17] were -10% [at 6.97 µM] (inactive) and 1.15% [at 8.39 µM] (inactive), respectively. Moreover, the activation in experiment [5] is 0.256% [at 6.97 µM] (inactive); in experiment [15], -0.402% [at 5.23 µM] (inactive); in experiment [9], -4.2% [at 8.39 µM] (inactive). In experiment [14], the activity, negative = inhibition was 2.65% [at 4.65 µM] (inactive). Further, the caspase activation in [7] is -1.36% [at 8.39 µM] (inactive). In addition, the caspase-3/7 activation in [16] was 0.0901% [at 8.39 µM] (inactive). The activity change, negative = inhibition was -0.545% [at 10.5 µM] (inactive) in experiment [10] and -2.49% [at 10.5 µM] (inactive) in experiment [11].

Source of the values: PubChem BioAssay (Tox21).
